A selection: hits, their analogues and other compounds. The true share with any hit is near 3.5%.
MITF primary = human MITF inhibition, primary screen. inhibition, % at 2.6 µM. O75030. AlphaScreen MITF homodimerization, bead proximity signal. 650,000 tested, 0.91% active; in the data active = inhibition above about 50%
TEAD-YAP inh = TEAD-YAP interaction inhibition; HEK-TIYL cells, TEAD-Gal4/YAP UAS-luciferase luminescence; inhibition, % at 9.12 µM; 640,000 tested, 1.4% active; in the data active = inhibition above about 32%
FBW7 activator = human FBW7 E3 ligase activation, primary screen; normalized activity (activation), % at 26.1 µM; AlphaScreen FBW7–phospho-cyclin E peptide binding, activator screen; Q969H0; 650,000 tested, 0.13% active; in the data active = normalized activity above about 1.9%;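 note: purified mutant Fbw7 with reduced substrate affinity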
Target sequence (Q969H0 whole entry, looked up): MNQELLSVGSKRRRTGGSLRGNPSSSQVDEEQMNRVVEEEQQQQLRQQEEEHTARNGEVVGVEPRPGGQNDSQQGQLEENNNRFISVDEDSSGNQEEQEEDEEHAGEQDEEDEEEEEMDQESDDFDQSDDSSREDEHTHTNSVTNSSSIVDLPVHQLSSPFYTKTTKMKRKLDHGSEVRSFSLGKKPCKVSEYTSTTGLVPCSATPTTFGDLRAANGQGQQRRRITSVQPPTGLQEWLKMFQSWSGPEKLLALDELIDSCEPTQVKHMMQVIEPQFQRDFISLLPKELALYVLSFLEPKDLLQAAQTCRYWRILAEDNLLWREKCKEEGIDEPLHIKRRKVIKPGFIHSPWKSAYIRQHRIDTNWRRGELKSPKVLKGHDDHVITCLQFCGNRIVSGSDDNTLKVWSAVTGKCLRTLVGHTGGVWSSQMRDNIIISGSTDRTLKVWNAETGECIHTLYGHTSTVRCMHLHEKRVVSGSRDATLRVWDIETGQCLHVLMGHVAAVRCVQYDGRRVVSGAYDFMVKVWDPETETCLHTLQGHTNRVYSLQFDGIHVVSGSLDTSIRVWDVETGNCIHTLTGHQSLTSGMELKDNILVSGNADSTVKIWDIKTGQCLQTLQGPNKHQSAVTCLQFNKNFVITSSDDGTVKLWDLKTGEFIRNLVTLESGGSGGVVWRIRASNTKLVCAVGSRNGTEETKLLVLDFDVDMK
GPR151 ag = human GPR151 activation; activation, % at 11.2 µM; PathHunter beta-arrestin GPR151 cells, luminescence; AID 1508602; 650,000 tested, 1% active; in the data active = activation above about 4.9%
MITF inh conf = confirmation of human MITF inhibitors | shares compounds with MITF primary | inhibition, % at 2.6 µM | AlphaScreen MITF homodimerization, biotin/His-MITF beads | 4,700 tested, 16% active;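 active = inhibition above a cutoff derived from the DMSO control wells, cut at about 28% in these data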;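 note: inhibitors lower the bead chemiluminescence by keeping MITF from dimerizing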
AlphaScreen DR = counter-screen: compounds optically interfering with AlphaScreen. AlphaScreen optical interference counterscreen, cell-free. shares compounds with MITF primary. 480 tested, 6% active. IC50, µM; call rule not given here
AlphaScreen intf2 = optically interferes with AlphaScreen signal. inhibition, % at 2.6 µM. LysRS AlphaScreen counterscreen, signal interference, triplicate. shares compounds with MITF primary. 4,700 tested, 7.6% active;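 active = inhibition above a cutoff derived from the DMSO control wells, cut at about 30% in these data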
Large screens that a line does not name were inactive (follow-up assays come after a bar, where shown).

CC(C(=O)N/N=C/c1ccccc1O)n1nnc2ccccc21 (stereo not given)	none
c1cnc(SCCCOc2ccc3ccccc3c2)nc1	none
Cc1cccc(C)c1NCCNc1c(C)cccc1C	none
O=C(Cn1c(=S)[nH]c2ccccc2c1=O)N(CCO)Cc1ccccc1	MITF primary 63.0 | MITF inh conf inactive | AlphaScreen intf2 inactive
COC(=O)c1cc2c(cc1NC(=O)Cn1ncc3c1-c1cc(C)ccc1OC3)OCO2	none
Cn1c(-c2ccc(Cl)cc2)cnc1NCc1ccc(C#N)cc1	MITF primary 54 | MITF inh conf inactive | AlphaScreen intf2 inactive
CN1CCN(CCOCCOc2cccc(Cl)c2Cl)CC1	MITF primary 50.8 | MITF inh conf inactive | AlphaScreen intf2 inactive
COC(=O)C(=Cc1ccc(OC)c(C(=O)O)c1)C(=O)OC	MITF primary 63 | MITF inh conf inactive | AlphaScreen intf2 inactive
CCOc1ccc(CC(=O)Nc2ccccc2)cc1OCC	none
N#Cc1cc([N+](=O)[O-])ccc1NC(=O)COC(=O)/C=C/c1ccc2c(c1)OCO2	none
O=C1c2ccc(-c3nc4ccccc4c(=O)o3)cc2C(=O)N1c1ncc([N+](=O)[O-])s1	MITF primary 56 | MITF inh conf inactive | AlphaScreen intf2 inactive
CCCCOc1ccc(C(=O)Nc2sc3c(c2C(=O)OCC)CCC3)cc1	none
Cc1ccc(NC(=O)C2(N(Cc3ccccc3)C(=O)Cc3nc(N)n[nH]3)CCCCC2)cc1	MITF primary 58 | MITF inh conf 100 | AlphaScreen intf2 100
CC(O)C(=O)N/N=C/C=C/c1ccc([N+](=O)[O-])o1 (stereo not given)	MITF primary 55 | MITF inh conf 71 | AlphaScreen DR inactive | AlphaScreen intf2 inactive
Cc1ncn(-c2ccc(N(C)c3ncc4cccc(-c5ccn[nH]5)c4n3)cc2)n1	MITF primary 57.7 | MITF inh conf 57.4 | AlphaScreen DR inactive | AlphaScreen intf2 inactive
CCOc1cc(CN2CCN(Cc3c[nH]c4ccccc34)CC2)ccc1OC	MITF primary 60 | MITF inh conf inactive | AlphaScreen intf2 inactive
Cc1ccc(NC(=O)CN2CCN(C)CC2)c(Br)c1	none
CSc1ccc(CN2CCOc3ccc(CN4CCN(C(C)=O)CC4)cc3C2)cc1	MITF primary 88, TEAD-YAP inh 37 | MITF inh conf inactive | AlphaScreen intf2 inactive
COc1cccc(CC(C2CCN(C(=O)CSC)CC2)N(C)Cc2ccccn2)c1 (stereo not given)	MITF primary 52 | MITF inh conf inactive | AlphaScreen intf2 34
COc1ccccc1NC(=O)CNCCCN1CCOCC1	MITF primary 61 | MITF inh conf inactive | AlphaScreen intf2 inactive
COc1ccc(CN(C)CCc2ccccn2)cc1OC	MITF primary 77 | MITF inh conf inactive | AlphaScreen intf2 inactive
CCNc1nc(NCC)nc(-n2nc(C)cc2C)n1	TEAD-YAP inh 53
FC(F)Oc1ccccc1CN1CCC(c2nc(-c3ccncc3)no2)CC1	none
O=C(c1ccco1)N1CCN(Cc2cccnc2)CC1	MITF primary 66 | MITF inh conf inactive | AlphaScreen intf2 inactive
c1cncc(CNc2nc(Nc3ccc(N4CCOCC4)cc3)nc3c2ncn3-c2ccsc2)c1	TEAD-YAP inh 57
COc1cc(C2C(C(=O)OCc3ccccc3)=C(C)NC3=C2C(=O)CC(c2ccccc2)C3)ccc1O (stereo not given)	none
CC1CN(CCOc2ccc(Cl)cc2Br)CC(C)O1 (stereo not given)	none
COc1ccc(C(=O)NCC(=O)NCC(=O)OCc2ccccc2)cc1	MITF primary 54 | MITF inh conf inactive | AlphaScreen intf2 inactive
N#Cc1cc(-c2nc(Nc3ccc(N4CCOCC4)cc3)ncc2F)cc(N2CCOCC2)c1	none
O=C1N[C@@H](COCc2ccccc2)C(=O)N2CCN(C(=O)NC3CCCCC3)C[C@H]12	MITF primary 72 | MITF inh conf 68 | AlphaScreen DR inactive | AlphaScreen intf2 inactive
CC(=O)c1ccc(OCC[N+](C)(C)Cc2ccccc2)cc1	none
CC(C)OCCCNC(=O)c1cc2c(Cl)nc3ccccc3c2s1	none
CCC(=O)NC(c1nnc2n1CCN(Cc1ccc(OC)c(C)c1)CC2)C(C)C (stereo not given)	none
O=C(N/N=C/c1ccccc1O)/C(=C/c1ccccc1)NC(=O)c1ccccc1	none
COc1ccc(C)cc1NC(=O)CNCC1CCCO1 (stereo not given)	MITF primary 53 | MITF inh conf inactive | AlphaScreen intf2 inactive
COc1cccc(NC(=O)Cn2cc(C(=O)c3ccccc3)c(=O)c3cc(Cl)ccc32)c1	none
NC(=O)COC(=O)c1cc(Cl)cc(Cl)c1N	none
O=C1NC(c2cc(I)ccc2Cl)=N/C1=C/c1ccc(Br)o1	none
CC(=O)N(C)c1ccc(OCC(O)CN2CCN(c3ccccn3)CC2)cc1 (stereo not given)	MITF primary 65 | MITF inh conf inactive | AlphaScreen intf2 inactive
CC(=O)Oc1ccc(C(=O)c2ccc(OC(C)=O)cc2)cc1	none
CCOC(=O)c1c(NC(N)=S)sc2c1CCCC2	none
O=[N+]([O-])c1cccc(CN2CCN(Cc3ccccn3)CC2)c1	MITF primary 101 | MITF inh conf inactive | AlphaScreen intf2 inactive
CN(C)CC(C)(C)CNCC(=O)Nc1ccc(OC(F)(F)F)cc1	MITF primary 55 | MITF inh conf inactive | AlphaScreen intf2 inactive
O=C(NCCCn1ccnc1)C(=O)NCC1OCCCN1S(=O)(=O)c1ccccc1 (stereo not given)	MITF primary 66 | MITF inh conf 35 | AlphaScreen intf2 45
CCOC(=O)C(N)/C=C(\C)CP(=O)(O)O (stereo not given)	none (no result: TEAD-YAP inh)
CN(CCc1ccccn1)Cc1ccc2c(c1)OCO2	MITF primary 62.7 | MITF inh conf inactive | AlphaScreen intf2 inactive
Fc1ccc2c(c1)nc(NCc1ccccc1)c1nccn12	none
O=C(NCCc1ccccc1)c1nnc(-c2cccnc2)o1	none
CSc1ccc(CN2CCN(C3CCCC3)CC2)cc1	MITF primary 54 | MITF inh conf inactive | AlphaScreen intf2 inactive
COc1ccccc1NC(=O)CC(NCCCN1CCOCC1)C(=O)O (stereo not given)	none
Cc1[nH]nc2nc(SCC(=O)NCc3ccco3)n(-c3cccc(Cl)c3)c(=N)c12	none
CCOC(=O)c1cc2c(=O)n3ccccc3nc2n(Cc2ccco2)c1=NC(C)=O	none
